# Laboratory results from the supplement of paper PMC9925115.
# Structures can show the parent of a compound that is named as a salt. ± gives the uncertainty stated by the source.
# System: FLX1
# Assay: cell viability z-score within plate (CellTiter-Glo), mean of 3 biological replicates; higher = higher viability relative to plate (less growth inhibition)
# Conditions: 2 µM; time (hr): 120
# Description: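 FLX1 fibrolamellar carcinoma cells (DNAJB1-PRKACA fusion), 600 cells/well in 384-well plates, treated with a Selleck kinase inhibitor library (L1200) at 2 uM for 5 days (120 hr); viability by CellTiter-Glo. A z-score was computed within each plate and averaged over three biological replicates.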
row,Structure (SMILES),cell viability z-score within plate
1,O=c1ccc2ccc(O)c(O)c2o1 [Daphnetin],1.53 ± 0.8
2,CNC(=O)c1ccccc1Nc1nc(Nc2ccc(N3CCOCC3)cc2OC)ncc1Cl,1.3 ± 1.2
3,CCn1c2ccccc2c2cc(Nc3ccnc(NCCCN4CCOCC4)n3)ccc21,1.38 ± 0.26
4,COc1cc2ncnc(Nc3cccc(Cl)c3)c2cc1OC [AG-1478 (Tyrphostin AG-1478)],-0.29 ± 0.52
5,Cc1cnc(NC(=O)Nc2cc(Br)c(C)cc2OC[C@@H]2CNCCO2)cn1,0.709 ± 0.31
6,CNC(=O)c1cc(Oc2ccc(NC(=O)Nc3ccc(Cl)c(C(F)(F)F)c3)c(F)c2)ccn1 [Regorafenib (BAY 73-4506)],2 ± 0.81
7,CNC(=O)c1ccccc1Sc1ccc2c(/C=C/c3ccccn3)n[nH]c2c1 [Axitinib],0.834 ± 0.44
8,CN1CCN(Cc2ccc(-c3cnc4[nH]cc(-c5ccc6[nH]ccc6c5)c4c3)cc2)CC1,-0.36 ± 0.19
9,O=c1sn(-c2cccc3ccccc23)c(=O)n1Cc1ccccc1 [Tideglusib],-2.63 ± 1.1
10,O=c1ncn2nc(Sc3ccc(F)cc3F)ccc2c1-c1c(Cl)cccc1Cl,-3.62 ± 2.1
11,COc1cc2nccc(Oc3ccc(NC(=O)C4(C(=O)Nc5ccc(F)cc5)CC4)cc3)c2cc1OC [Cabozantinib malate (XL184)],0.553 ± 0.015
12,Nc1cccc(-c2cc3c(Oc4cccc(O)c4)ncnc3[nH]2)c1,-0.5 ± 0.21
13,CCc1cc(Nc2nccc(-c3c(-c4ccc(OC)c(C(=O)Nc5c(F)cccc5F)c4)nc4ccccn34)n2)c(OC)cc1N1CCC(N2CCN(S(C)(=O)=O)CC2)CC1,0.744 ± 0.54
14,COc1cc2c(Nc3ccc(NC(=O)c4ccccc4)cc3)ncnc2cc1OCCCN1CCOCC1,0.281 ± 0.48
15,C[C@@H](N)[C@H]1CC[C@H](C(=O)Nc2ccncc2)CC1,0.0727 ± 0.19
16,Cc1ccc(NC(=O)c2cccc(N(C)C)c2)cc1NC(=O)c1ccc(O)cc1,-0.188 ± 0.87
17,CCc1cnn2c(NCc3ccc[n+]([O-])c3)cc(N3CCCC[C@H]3CCO)nc12,0.031 ± 0.76
18,COc1cc(N2CCC(N)CC2)ccc1Nc1ncc(Cl)c(-c2c[nH]c3ccccc23)n1,-0.695 ± 0.23
19,CSc1cccc(Nc2ncc3cc(-c4c(Cl)cccc4Cl)c(=O)n(C)c3n2)c1,0.169 ± 0.22
20,COc1cc(Nc2ncc(F)c(Nc3ccc4c(n3)N(COP(=O)(O)O)C(=O)C(C)(C)O4)n2)cc(OC)c1OC [Fostamatinib (R788)],0.458 ± 0.74

row,Structure (SMILES),cell viability z-score within plate
1,COc1cc2nccc(Oc3ccc(NC(=O)Nc4cc(C)on4)c(Cl)c3)c2cc1OC [Tivozanib (AV-951)],-0.573 ± 0.16
2,C[C@]1(O)C[C@@H](c2nc(-c3ccc4ccc(-c5ccccc5)nc4c3)c3c(N)nccn32)C1 [Linsitinib (OSI-906)],0.624 ± 0.4
3,O=C1Nc2ccccc2/C1=C1/Nc2ccccc2C1=O [Indirubin],1.02 ± 0.66
4,CCc1ccc(/C=C2/SC(=S)NC2=O)cc1,0.872 ± 0.44
5,CC1=C(C(=O)Nc2cc3cn[nH]c3cc2F)C(c2ccc(C(F)(F)F)cc2)CC(=O)N1 (stereo not given),1.02 ± 0.74
6,N#Cc1c(NC(=O)c2cccc3ccccc23)sc2c1CCCC2 [JNK Inhibitor IX],0.195 ± 0.75
7,"CN1CCN(c2ccc3nc(-c4c(N)c5c(F)cccc5[nH]c4=O)[nH]c3c2)CC1 [Dovitinib (TKI-258, CHIR-258)]",0.442 ± 0.46
8,COC(=O)c1ccc2c(c1)NC(=O)/C2=C(\Nc1ccc(N(C)C(=O)CN2CCN(C)CC2)cc1)c1ccccc1 [Nintedanib (BIBF 1120)],0.242 ± 0.43
9,O=C(NCc1cccc(O)c1)Nc1nc(-c2ccncc2)cs1,0.289 ± 0.42
10,Cc1[nH]c(/C=C2\C(=O)Nc3ccc(S(=O)(=O)Cc4c(Cl)cccc4Cl)cc32)c(C)c1C(=O)N1CCC[C@@H]1CN1CCCC1,0.00363 ± 0.67
11,CCN(CC)CCCCNc1ncc2cc(-c3cc(OC)cc(OC)c3)c(NC(=O)NC(C)(C)C)nc2n1,-0.321 ± 0.21
12,CS(=O)(=O)CCNCc1ccc(-c2ccc3ncnc(Nc4ccc(OCc5cccc(F)c5)c(Cl)c4)c3c2)o1,0.842 ± 0.23
13,C#Cc1cccc(Nc2ncnc3cc(OCCOC)c(OCCO)cc23)c1,-0.584 ± 1.3
14,COc1cc2ncnc(Nc3ccc(O)c(Br)c3)c2cc1OC,0.753 ± 0.38
15,CNC(=O)c1cc(Oc2ccc(NC(=O)Nc3ccc(Cl)c(C(F)(F)F)c3)cc2)ccn1 [Sorafenib Tosylate],-0.335 ± 0.66
16,COc1cc2ncnc(Oc3ccc(CC(=O)Nc4cnn(C(C)C)c4)cc3)c2cc1OC,-0.525 ± 0.26
17,CN(C)Cc1cccc(N=C(c2ccccc2)c2c(O)[nH]c3cc(C(=O)N(C)C)ccc23)c1,0.69 ± 0.34
18,CNC(=O)CN1CCC(Oc2cc3c(Nc4cccc(Cl)c4F)ncnc3cc2OC)CC1 [Sapitinib (AZD8931)],0.472 ± 0.47
19,O=C(Nc1cccc(Nc2ncc(Br)c(NCCc3cnc[nH]3)n2)c1)N1CCCC1,0.384 ± 0.1
20,CCCCCCCCc1ccc(CCC(N)(CO)CO)cc1 [Fingolimod (FTY720) HCl],0.096 ± 0.62
